Results filed as inconclusive are left out. A call without a number means that no potency is given here. Active and inactive are the calls of the source. Calls come from the whole dose curve; as a rule, active = well fitted inhibition curve with a large enough effect; inconclusive = small, poorly fitted or top-dose-only effect; inactive = no such curve, though single readings can be large or run the other way.

A short description of this experiment: NS1 protein of Zika virus - qHTS assay to identify small molecule inhibitors in human HEK 293 cells (AID 1347053). Note: nearly all actives have a fitted effect of over 55% in size. As to conditions: HEK293 ZIKV MR766 infection, NS1 TR-FRET, 24 h; series mostly up to 46.1 µM. An outline of the steps:
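In this cell-based screen, HEK 293 cultures received compound for one hour before Zika MR766 at MOI = 0.5. NS1 was quantified 24 hours later by TR-FRET, normalized to virus-free wells and infected wells.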
(Quantitative high-throughput screening tests each substance at several concentrations.)
Regarding `CC(C)=CCN1CC[C@@]2(C)c3cc(O)ccc3C[C@@H]1[C@@H]2C`, the Potency result was “inactive”.

For the compound `CCCN(CCC)CCc1c[nH]c2ccccc12`, the Potency result is “inactive”.

As to `O=C1CN2CCOC2(c2ccccc2Cl)c2cc(Cl)ccc2N1` (stereo unspecified), the Potency result was “inactive”. Take `Clc1ccc(CSC(Cn2ccnc2)c2ccc(Cl)cc2Cl)cc1` (stereo unspecified): the Potency result is “inactive”. Next, `CCN1CCCC1CNC(=O)C(O)(c1ccccc1)c1ccccc1` (stereo unspecified): “inactive”; `CCOC(=O)C(c1c(O)c2ccccc2oc1=O)c1c(O)c2ccccc2oc1=O`: “inactive”. Next, `CCOC(C(=O)OCCN(C)C)(c1ccccc1)c1ccccc1`: “inactive”; `CCC(=O)C(CCN(C)C)(c1ccccc1)c1ccccc1`: “inactive”.

Consider `CCN(CC)Cc1nccn1-c1ccc([N+](=O)[O-])cc1C(=O)c1ccccc1Cl`, for which the Potency result was “inactive”.

On to `O=c1[nH]c2cc(Cl)ccc2n1C1CCNCC1`, for which the Potency result was “inactive”. The same measure for `O=C(CBr)Nc1ccc(Cl)cc1C(=O)c1ccccc1F`: “inactive”; for `CC#C[C@]1(O)CC[C@H]2[C@@H]3C[C@H](C)C4=CC(=O)CC[C@]4(C)[C@H]3CC[C@@]21C`: “inactive”. The same measure for `Clc1ccc(CO/N=C(\Cn2ccnc2)c2ccc(Cl)cc2Cl)c(Cl)c1`: “inactive”; for `C[C@H](CN1CCOCC1)C(C(=O)N1CCCC1)(c1ccccc1)c1ccccc1`: “inactive”; for `C=CC[C@]1(O)CC[C@H]2[C@@H]3CCC4=CC(=O)CCC4=C3C=C[C@@]21C`: “inactive”. The same measure for `CN1[C@@H]2CC[C@H]1CC(OC(=O)c1cc(Cl)cc(Cl)c1)C2` (stereo partly specified): “inactive”; for `CCN(CC)CCOC(=O)C(C)(c1ccccc1)c1ccccc1`: “inactive”; for `C=CCN1CC[C@]23CCCC[C@H]2[C@H]1Cc1ccc(O)cc13`: “inactive”. Turning to `CCO[C@H]1O[C@@H]2OC3(C)CC[C@H]4[C@H](C)CC[C@@H]([C@H]1C)[C@@]24OO3`, the Potency entry was “inactive”. Next, `CC(Cc1ccccc1)NCCCCl` (stereo unspecified): “inactive”; `Clc1ccc(C(OCCN2CCCCC2)c2ccccc2)cc1` (stereo unspecified): “inactive”; `CN1C[C@@H](NS(=O)(=O)N(C)C)C[C@@H]2c3cccc4c3c(cn4C)C[C@H]21`: “inactive”.

Regarding `O=C(CCCN1CCC(n2c(=O)[nH]c3ccccc32)CC1)c1ccc(F)cc1`, the Potency result is “inactive”. Next, `CC(=O)OC1(c2ccccc2)CCN(CCc2ccccc2)CC1`: “inactive”; `O=C(NC(=O)c1c(F)cccc1F)Nc1cc(Cl)c(OC(F)(F)C(F)C(F)(F)F)cc1Cl` (stereo unspecified): “inactive”.

In the case of `CC[C@H](O)C(C[C@H](C)N(C)C)(c1ccccc1)c1ccccc1`, the Potency result is “inactive”. Next, `Nc1ccccc1C(=O)OCC(O)CO` (stereo unspecified): “inactive”; `CN1CCC(N(Cc2ccccc2)c2ccccc2)CC1`: “inactive”; `CN1C(=O)CN=C(c2ccccc2)c2cc(Cl)ccc21`: “inactive”. Next, `O=C(N[C@@H]1N=C(c2ccccc2F)c2cccc3c2N(CC3)C1=O)c1cc2ccccc2[nH]1`: “inactive”; `C1CN2CCC1CC2`: “inactive”. The same measure for `CCc1cc(OC)c(C[C@H](C)N)cc1OC`: “inactive”; for `CCc1ccc(C2CCNCC2)cc1`: “inactive”; for `ClCc1cccc(Cl)c1`: “inactive”. In the case of `Sc1ccccc1Cl`, the Potency entry is “inactive”.

In the case of `CC1COC2(c3ccccc3Cl)c3cc(Cl)ccc3NC(=O)CN12` (stereo unspecified), the Potency entry was “inactive”.

The values above are taken from PubChem BioAssay (NCATS).
